The values that follow come from PMC8384837, “Expanding the binding specificity for RNA recognition by a PUF domain”.

Common to all, as to assay: yeast three-hybrid, YBZ-1, SC-Leu-His + 0.5 mM 3-AT, 4 days
Conditions in all cases: tags: N-Gal4 AD-HA kept; label: inside an RPR1-promoter hybrid RNA with tandem MS2 sites; ssRNA

One assay deals with PUM1 PUF domain R7-ERG (Homo sapiens, UniProt Q14671 828-1176, S1079E;N1080R;E1083G). The procedure, abridged: (§1)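 Each repeat of the Pumilio-1 PUF domain was randomized at its three base-contacting residues, and these libraries were co-expressed from a centromeric plasmid with matching RNA elements in strain YBZ-1. After four days on SC-Leu (input) or SC-Leu-His + 0.5 mM 3-AT (selection), the repeat regions were PCR-amplified and Illumina-sequenced. The interaction score compares variant frequency between input and selection as a log change, computed in log2 with a pseudocount of 1 for absent variants.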

The next assay has as its target PUM1 PUF domain R3-MPR (Homo sapiens, UniProt Q14671 828-1176, C935M;R936P;Q939R). The gist of the method: as §1
A further assay deals with T1, PUM1 PUF domain R6-RWA (Homo sapiens, UniProt Q14671 828-1176, N1043R;Y1044W;Q1047A).
T1 sequence: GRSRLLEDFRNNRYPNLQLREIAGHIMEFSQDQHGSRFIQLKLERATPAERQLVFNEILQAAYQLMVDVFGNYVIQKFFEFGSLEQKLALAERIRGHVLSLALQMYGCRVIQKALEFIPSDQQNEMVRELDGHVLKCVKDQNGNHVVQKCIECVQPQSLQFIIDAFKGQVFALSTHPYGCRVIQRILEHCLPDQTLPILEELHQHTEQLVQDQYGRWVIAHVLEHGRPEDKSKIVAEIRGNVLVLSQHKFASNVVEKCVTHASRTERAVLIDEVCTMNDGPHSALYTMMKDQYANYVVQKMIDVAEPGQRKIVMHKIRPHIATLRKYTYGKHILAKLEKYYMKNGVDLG
The gist of the method: as §1

For a further assay, the target named is PUM1 PUF domain R5-KAT (Homo sapiens, UniProt Q14671 828-1176, C1007K;R1008A;Q1011T). The gist of the method: as §1
The target in the next assay is PUM1 PUF domain R5-RMV (Homo sapiens, UniProt Q14671 828-1176, C1007R;R1008M;Q1011V). The procedure, abridged: as §1
The target of the next assay is PUM1 PUF domain R5-CKR (Homo sapiens, UniProt Q14671 828-1176, R1008K;Q1011R). The procedure, abridged: as §1
The next assay concerns the target PUM1 PUF domain R1-NSR (Homo sapiens, UniProt Q14671 828-1176, S863N;R864S;Q867R). The procedure, abridged:
as §1

Another assay has as its target PUM1 PUF domain R1-GMK (Homo sapiens, UniProt Q14671 828-1176, S863G;R864M;Q867K). The procedure, abridged:
as §1

In a further assay the target is PUM1 PUF domain R4-VNC (Homo sapiens, UniProt Q14671 828-1176, N971V;H972N;Q975C). The procedure, abridged:
as §1

With “GGCUAGAACUAGUGGAUCCCCCGGCGCCCGGCGGCUCGAGCCCGGGUAAGUCUAAAUAGUCUGCAUGCCGCCGGGCGCCAUGCCUGCAGGUCGACUCUAGAAAACAUG”, the binding signal in the assay with PUM1 PUF domain R7-ERG is 2.98 log2 enrichment (interaction score). On to “GGCUAGAACUAGUGGAUCCCCCGGCGCCCGGCGGCUCGAGCCCGGGUAAGUUUAAAUAGUCUGCAUGCCGCCGGGCGCCAUGCCUGCAGGUCGACUCUAGAAAACAUG”, for which the binding signal with PUM1 PUF domain R7-ERG was 4.23 log2 enrichment (interaction score). In the case of “GGCUAGAACUAGUGGAUCCCCCGGCGCCCGGCGGCUCGAGCCCGGGUAAGUGUAAUUAGUCUGCAUGCCGCCGGGCGCCAUGCCUGCAGGUCGACUCUAGAAAACAUG”, the binding signal with PUM1 PUF domain R3-MPR was 2.67 log2 enrichment (interaction score). Turning to “GGCUAGAACUAGUGGAUCCCCCGGCGCCCGGCGGCUCGAGCCCGGGUAAGUGUAAAUAGUCUGCAUGCCGCCGGGCGCCAUGCCUGCAGGUCGACUCUAGAAAACAUG”, the binding signal was 0.58 log2 enrichment (interaction score) in the assay with PUM1 PUF domain R3-MPR and 5.03 log2 enrichment (interaction score) in the assay with PUM1 PUF domain R6-RWA. On to “GGCUAGAACUAGUGGAUCCCCCGGCGCCCGGCGGCUCGAGCCCGGGUAAGUGUCAAUAGUCUGCAUGCCGCCGGGCGCCAUGCCUGCAGGUCGACUCUAGAAAACAUG”, for which the binding signal with PUM1 PUF domain R5-KAT was 3.96 log2 enrichment (interaction score); with PUM1 PUF domain R5-RMV, 3.48 log2 enrichment (interaction score); with PUM1 PUF domain R5-CKR, 5.95 log2 enrichment (interaction score). On to “GGCUAGAACUAGUGGAUCCCCCGGCGCCCGGCGGCUCGAGCCCGGGUAAGUGUAAAUUGUCUGCAUGCCGCCGGGCGCCAUGCCUGCAGGUCGACUCUAGAAAACAUG”, for which the binding signal with PUM1 PUF domain R1-NSR is 0.4 log2 enrichment (interaction score); with PUM1 PUF domain R1-GMK it was 3.16 log2 enrichment (interaction score).

As to “GGCUAGAACUAGUGGAUCCCCCGGCGCCCGGCGGCUCGAGCCCGGGUAAGUGUAAAUCGUCUGCAUGCCGCCGGGCGCCAUGCCUGCAGGUCGACUCUAGAAAACAUG”, the binding signal with PUM1 PUF domain R1-NSR was 2.5 log2 enrichment (interaction score).

With “GGCUAGAACUAGUGGAUCCCCCGGCGCCCGGCGGCUCGAGCCCGGGUAAGUGUUAAUAGUCUGCAUGCCGCCGGGCGCCAUGCCUGCAGGUCGACUCUAGAAAACAUG”, in the assay with PUM1 PUF domain R5-CKR, the binding signal is 1.55 log2 enrichment (interaction score). With “GGCUAGAACUAGUGGAUCCCCCGGCGCCCGGCGGCUCGAGCCCGGGUAAGUGUACAUAGUCUGCAUGCCGCCGGGCGCCAUGCCUGCAGGUCGACUCUAGAAAACAUG”, in the assay with PUM1 PUF domain R4-VNC, the binding signal is 3.19 log2 enrichment (interaction score). As for “GGCUAGAACUAGUGGAUCCCCCGGCGCCCGGCGGCUCGAGCCCGGGUAAGUGAAAAUAGUCUGCAUGCCGCCGGGCGCCAUGCCUGCAGGUCGACUCUAGAAAACAUG”, in the assay with PUM1 PUF domain R6-RWA, the binding signal is 4.28 log2 enrichment (interaction score).
